The whole screen tested about 2,100 compounds, of which about 480 (23%) were called active. Roughly 5% stayed inconclusive and do not appear here.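 How the source made its calls: active means fitted curve reaches 40% activation at or below the top valid concentration, in every replicate test; inconclusive means replicate tests disagree on the call; inactive means the rest, including activity in the opposite direction.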 Only a sample is shown. Measured potencies and affinities stand elsewhere.
assay: PGC1a acetylation increase, cellular AlphaLISA – cell-based, cherry-picked samples, set 6, dose response (AID 720513); details: U2OS PGC1a acetylation AlphaLISA, overnight, 0 = neutral, -100 = inhibitor control; series mostly up to 19.5 µM; activation (acetylation increase): at the top concentration;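 further: cells made to overexpress flag tagged PGC1a plus GCN5 acetyltransferase by viral infection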

Activation (acetylation increase), inactive:
C[C@@H]1CN([C@@H](C)CO)C(=O)CCCn2cc(nn2)CO[C@H]1CN(C)Cc1ccc2c(c1)OCO2 9.96% [at 21 µM]
O=C(C[C@@H]1C=C[C@@H](NC(=O)CN2CCOCC2)[C@H](CO)O1)NC1CCCCC1 5.29%
CSc1nc(SC)c2c3c(oc2n1)COC(C)(C)C3 18.7%
COCC#Cc1ccc2c(c1)O[C@H](CN(C)C(=O)CN(C)C)[C@@H](C)CN([C@@H](C)CO)S2(=O)=O 1.49%
CCC(=O)N1CCc2cc(OC)c(OC)cc2C1COc1ccc(C(=O)OC)cc1 (stereo not drawn) 28.5%
CCC(=O)N(C)C[C@@H]1Oc2ncc(C#CCc3ccccc3)cc2C(=O)N([C@H](C)CO)C[C@@H]1C -52.8%
C[C@H]1CN([C@@H](C)CO)C(=O)c2cccc(NC(=O)c3nc4ccccc4s3)c2O[C@H]1CN(C)Cc1ccc(C(=O)Nc2ccccc2N)cc1 60.2%
C[C@@H]1CN([C@H](C)CO)C(=O)c2cccc(NC(=O)c3nc4ccccc4s3)c2O[C@@H]1CN(C)CC1CCCCC1 -33.2%
CN(c1ccccc1)S(=O)(=O)c1ccc(Cl)nc1 -0.798%
O=C(/C=C/c1ccccc1)CC(O)(c1ccccc1)C(F)(F)F (stereo not drawn) 27.6% [at 10 µM]
CCN(CC)S(=O)(=O)c1ccc(C(=O)N(c2ccccc2)C2C=CS(=O)(=O)C2)cc1 (stereo not drawn) -8.54%
CNC[C@@H](CC1CCCCC1)NC[C@H](CC(C)C)NCCc1cccc(C(F)(F)F)c1 -101%
Cc1cc(NS(=O)(=O)c2ccc(NC(=O)COc3c(C)cc(Br)cc3C)cc2)no1 19.4%
CCN(CC(=O)NCc1ccc(Cl)cc1)C(=O)CSCC(=O)Nc1ccc(C)cc1 -34%
Cc1nnc2sc(-c3ccc(NC(=O)c4ccc(-c5ccc(Cl)cc5Cl)o4)cc3)nn12 -15.2%
CCC(=O)NCc1c(C)c(C)n(Cc2ccccc2)c1-n1cccc1 14.2%
Cc1ccc(S(=O)(=O)N2CCCCC2C(=O)O)cc1 (stereo not drawn) -66.4%
Cc1ccc(S(=O)(=O)OCCC2=CC(=O)CCN2Cc2ccccc2)cc1 -13.4%
COc1ccc(S(=O)(=O)N2CCCCN3[C@@H](CO)[C@@H](c4ccc(C5=CCCCC5)cc4)[C@@H]3C2)cc1 16.8%
CN(C)CC(=O)N[C@H]1CC[C@H](CCNC(=O)Nc2ccc(Cl)cc2)O[C@H]1CO 0.988%
CCOC(=O)N1CCN(C(=O)c2cc(S(=O)(=O)N3CCCC3)cn2C)CC1 14.9%
CCCc1nnc(NC(=O)CN2CCOCC2)s1 -3.15%
CNC[C@@H]1Oc2cc(C#CCC3CCCC3)ccc2S(=O)(=O)N([C@H](C)CO)C[C@H]1C -9.01%
O=C(N/N=C/C=C\c1ccccc1[N+](=O)[O-])c1cccnc1 11%
COc1ccc(-c2noc(CCC(=O)N3CCN(c4cccc(C)c4C)CC3)n2)cc1 16.8%
COc1ccc(COc2cc(-c3cccc(OC)c3)nc3ccc(NC(=O)c4cccnc4)cc23)cc1 12%
CC(=O)N1N=C(c2ccco2)CC1c1ccco1 (stereo not drawn) -18.8%
CCC1SC2=NC(C)=C(C(=O)OC)C(c3cccs3)N2C1=O (stereo not drawn) 9.25%
COc1ccc(S(=O)(=O)N[C@@H]2CC[C@H](CCNC(=O)c3ccccc3F)O[C@H]2CO)cc1 16.6%
O=c1c(Cl)c(Cl)cnn1Cc1nnc(-c2ccc(Cl)cc2)o1 -89.1%
CCC(=O)N(C)C[C@@H]1Oc2cc(C#Cc3cccnc3)ccc2S(=O)(=O)N([C@H](C)CO)C[C@H]1C -30.7%
C=CCc1ccc(OCCCCNC(C)CC)c(OC)c1 (stereo not drawn) 1.82%
O=C1CN(C(=O)Cn2ncc(Cl)c(Cl)c2=O)c2ccccc2N1 -101%
CSCC(O)Cn1[nH]c(=O)c2cc(Cl)c(Cl)cc2c1=O (stereo not drawn) -20.6%
Cc1cc(S(=O)(=O)NC(C)C)ccc1OCC(=O)Nc1ccc2c(c1)OCCO2 6.52%
O=C(/C=C/c1ccccc1)CC(O)(c1ccccc1)C(F)(F)C(F)F (stereo not drawn) -99.5%
Cc1ccc(C2CC2c2n[nH]c(=S)n2-c2ccc(Cl)cc2)cc1 (stereo not drawn) 4.31%
CCCNC(=O)c1nnsc1S(=O)c1ccc(Cl)cc1 (stereo not drawn) -98.5%
O=C(Nc1ccccc1)c1nnsc1S(=O)c1ccc(Cl)cc1 (stereo not drawn) -86.1%
Cc1ccc(-n2nc3ccc(N)cc3n2)cc1 31%
CCC(=O)N(C)C[C@@H]1Oc2ncc(-c3ccc(C(=O)N(C)C)cc3)cc2C(=O)N([C@H](C)CO)C[C@@H]1C -3.52%
COc1ccc(OCC(=O)NNC(=O)c2c(-c3ccccc3Cl)noc2C)cc1 -14.9%
CSc1n[nH]c(NC(=O)c2c(-c3c(Cl)cccc3Cl)noc2C)n1 -24%
O=C(O)COc1ccc(/C=C2/SC(=S)N(Cc3ccccc3)C2=O)cc1 14.2%
CNC[C@@H](Cc1ccccc1)NC[C@@H](CC1CCCCC1)NCCCc1ccccc1 -100%
CCOC(=O)C1CCN(Cc2ccc(O)c3ncccc23)CC1 0.639%
Cc1cccc(NS(=O)(=O)c2cccc(C(=O)NCC(c3ccco3)N3CCCCC3)c2)c1 (stereo not drawn) -13%
COc1ccc(C(=O)C(CN2CCCC2)c2ccccc2)cc1 (stereo not drawn) -87%
CC(C)c1ccc(S(=O)(=O)N(C)C2(C)CCS(=O)(=O)C2)cc1 (stereo not drawn) 35.8% [at 10 µM]
CCCOc1cccc(C(=O)Nc2cc(NC(=O)c3ccco3)ccc2OC)c1 29.9%
CN(C)S(=O)(=O)N1CCC(Cc2ccccc2)CC1 -4.72%
CCCCNC(=O)c1ccc(CS(=O)(=O)c2ccccc2OC)o1 7.67%
O=C(Nc1ccc(F)cc1)N1CC(=O)N2[C@@H](CO)[C@@H](c3ccc(-c4ccccc4)cc3)[C@@H]2C1 26.6%
CC(C)c1ccc(CNc2ccc([N+](=O)[O-])cn2)cc1 34.8%
COc1ccc(-c2ccc(OC)cc2C(=O)O)cc1 14.8% [at 10 µM]
Cc1nc(NCCc2ccccc2)c2nnn(Cc3ccccc3Cl)c2n1 -5.82%
O=C(NC1CCCCCCC1O)c1ccccc1 (stereo not drawn) -13.7%
CSc1ncccc1C(=O)N1CCN(C(=O)c2ccccc2)CC1 4.96%
CO[C@@H]1CN(C)C(=O)c2cc(NC(C)=O)ccc2OC[C@@H](C)N(Cc2ccccc2C(=O)O)C[C@@H]1C -27.9%
C=CCn1c(SCC(=O)NCc2ccccc2)nnc1-c1ccccc1O 20.6%
Cc1cc(SCC(=O)NC(=O)NCc2ccco2)nc2ccccc12 23.1%
COc1ccc(OC)c(Nc2ccc(C(=O)O)cc2[N+](=O)[O-])c1 5.16% [at 10 µM]
COc1ccccc1/C=C/c1nc2ccc(OC(C)=O)cc2c(=O)o1 11.5%

From PubChem BioAssay AID720513 (Broad Institute, 2013)
